Measurements from PubChem BioAssay (Tox21).
Inconclusive results are not listed. Calls of active or inactive are those of the source. Unless noted, calls follow the shape of the dose curve; as a rule, active = well fitted curve in the direction sought with a large enough effect in the repeat runs; inconclusive = weak or mixed curves; inactive = no such curve, though single readings can be large; an effect the other way counts as inactive or inconclusive.

Key:
[1] = qHTS assay to identify small molecule agonists of H2AX (AID 1224845; active = well fitted activation curve with a large enough effect in the signal ratio in the repeat runs, not every such curve was filed as active; the % refers to the signal ratio)
Method in brief: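 Phospho-H2AX Ser139 measured by HTRF (ex 320 nm; em 665 and 620 nm) after 24 hr antibody incubation. Compounds, 15 concentrations, 0.76% DMSO, were applied to CHO-K1 cells for 3hr at 37C before lysis.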

[2] = qHTS assay to identify small molecule agonists of the hypoxia (HIF-1) signaling pathway (AID 1224846; active = well fitted activation curve with a large enough effect in the signal ratio in the repeat runs, not every such curve was filed as active; the % refers to the signal ratio)
Method in brief: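 HRE-bla ME-180 beta-lactamase reporter cells in medium with 0.5% dialyzed FBS, pre-incubated 5 h then exposed to compounds 17 h at 37C, 5% CO2; reporter induction read with CCF4-AM FRET substrate.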

[3] = qHTS assay to identify small molecule agonists of H2AX - cell viability counter screen (AID 1224847; calls by dose curve; also: top concentration of the series differs between compounds; nearly all actives have a fitted effect of over 30% in size)
Method in brief: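 Read-out: CellTiter-Glo luminescence, 30 min RT. Cells: wild-type CHO-K1, 1000/well, 10% FBS, plated overnight at 37C. Treatment: 15 concentrations, 3 hr, 37C, 0.76% DMSO.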

[4] = qHTS assay to identify small molecule antagonists of the estrogen related receptor (ERR) signaling pathway from Tox21 library (AID 1224848); also: nearly all actives have a fitted effect of over 50% in size
Method in brief: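 Reading was by luminescence 30 min after ONE-Glo addition. Before that, ERR cells at 2,000 per well had rested 6 h at 37 C/5% CO2 and then received pin-tooled compounds in DMSO for 18 h at 37 C.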

[5] = qHTS assay to identify small molecule agonists of the estrogen related receptor (ERR) signaling pathway from Tox21 library (AID 1224849; calls by dose curve; also: nearly all actives have a fitted effect of over 15% in size); settings: ERR reporter cell line, ONE-Glo luciferase, 18 h; at 92.4 µM (top of the series) unless noted
Method in brief: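 ERR reporter cells (NTP line) pre-incubated 6 hours at 37 C, then exposed to compounds for 18 hours at 37 C. ONE-Glo luciferase luminescence was read after 30 minutes at room temperature.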

[6] = qHTS RealTime-Glo MT Cell Viability Assay in HepG2 cells - 24 hour (AID 1224867); also: nearly all actives have a fitted effect of over 50% in size
Method in brief: (§1)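 Tox21 10K library screened in qHTS format on HepG2 cells carrying RealTime-Glo reagents. Compounds were added after a 5 h preincubation, and the luminescent signal from continuous culture was measured repeatedly during 40 h treatment.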

[7] = qHTS RealTime-Glo MT Cell Viability Assay in HEK293 cells - 32 hour (AID 1224868); also: top concentration of the series differs between compounds; nearly all actives have a fitted effect of over 50% in size
Method in brief: (§2)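 Luminescence generated by NanoLuc from substrate produced by living HEK293 cells served as the viability signal. Each value reflects the reading at its stated time point during continuous 40 h compound exposure at 37 C.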

[8] = A CellTox Green Cytotoxicity Assay to monitor cytotoxicity in HEK293 cells - 0 hour (AID 1224869); also: nearly all actives have a fitted effect of over 50% in size
Method in brief: (§3)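 HEK293 cells, 600/well, were preincubated 5 hours and then exposed to compounds at 37 C for up to 40 hours. A cell-impermeant cyanine dye staining dead-cell DNA was read by fluorescence at 0, 8, 16, 24, 32 and 40 h time points.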

[9] = qHTS RealTime-Glo MT Cell Viability Assay in HepG2 cells - 40 hour (AID 1224870); also: nearly all actives have a fitted effect of over 50% in size
Method in brief: (§4)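 Real-time viability: cells seeded at 600 per well together with NanoLuc and cell-permeant prosubstrate, compounds added after 5 h incubation. Luminescence tracked at 0, 8, 16, 24, 32 and 40 h of exposure.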

[10] = A CellTox Green Cytotoxicity Assay to monitor cytotoxicity in HEK293 cells - 40 hour (AID 1224871); also: nearly all actives have a fitted effect of over 45% in size
Method in brief: as §3

[11] = qHTS RealTime-Glo MT Cell Viability Assay in HEK293 cells - 16 hour (AID 1224872)
Method in brief: as §2

[12] = qHTS RealTime-Glo MT Cell Viability Assay in HepG2 cells - 8 hour (AID 1224873); also: nearly all actives have a fitted effect of over 55% in size
Method in brief: as §4

[13] = qHTS RealTime-Glo MT Cell Viability Assay in HEK293 cells - 40 hour (AID 1224874); settings: RealTime-Glo luminescence; max response: active compounds read low; also: nearly all actives have a fitted effect of over 50% in size
Method in brief: (§5)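 600 cells/well were plated with the nonlytic NanoLuc/prosubstrate reagent, pre-incubated 5 h, then given 23 nL of compound in DMSO. Incubation at 37 C for 40 h, with luminescence from viable-cell-reduced substrate read repeatedly from 0 h.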

[14] = A CellTox Green Cytotoxicity Assay to monitor cytotoxicity in HEK293 cells - 24 hour (AID 1224875); also: nearly all actives have a fitted effect of over 45% in size
Method in brief: as §3

[15] = A CellTox Green Cytotoxicity Assay to monitor cytotoxicity in HepG2 cells - 16 hour (AID 1224876); also: nearly all actives have a fitted effect of over 45% in size
Method in brief: (§6)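 HepG2 cells, 600/well, preincubated 5 h with CellTox Green dye, then exposed to Tox21 compounds in DMSO at 37 C for up to 40 h. Dead-cell DNA fluorescence read at the indicated time point.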

[16] = qHTS RealTime-Glo MT Cell Viability Assay in HepG2 cells - 32 hour (AID 1224877); also: nearly all actives have a fitted effect of over 55% in size
Method in brief: as §1

[17] = A CellTox Green Cytotoxicity Assay to monitor cytotoxicity in HepG2 cells - 24 hour (AID 1224878); also: nearly all actives have a fitted effect of over 45% in size
Method in brief: as §6

[18] = A CellTox Green Cytotoxicity Assay to monitor cytotoxicity in HepG2 cells - 40 hour (AID 1224879); also: nearly all actives have a fitted effect of over 40% in size
Method in brief: as §6

[19] = qHTS RealTime-Glo MT Cell Viability Assay in HEK293 cells - 0 hour (AID 1224880)
Method in brief: as §5

[20] = A CellTox Green Cytotoxicity Assay to monitor cytotoxicity in HEK293 cells - 32 hour (AID 1224881); also: nearly all actives have a fitted effect of over 40% in size
Method in brief: as §3
% is scaled to controls: 0 for no effect and ±100 for the full control effect.

c1ccc(C2CC2)c(OCC2=NCCN2)c1
inactive: Potency [1] | outcome [2] | Potency [3] | Potency [4] | activity change, positive = activation [5] 4.99% [at 42.5 µM] | Potency [6] | Potency [7] | Potency [8] | Potency [9] | Potency [10] | Potency [11] | Potency [12] | max response [13] 3.13% | Potency [14] | Potency [15] | Potency [16] | Potency [17] | Potency [18] | Potency [19] | Potency [20]

OCCCBr
inactive: Potency [1] | outcome [2] | Potency [3] | Potency [4] | activity change, positive = activation [5] -6.8% | Potency [6] | Potency [7] | Potency [8] | Potency [9] | Potency [10] | Potency [11] | Potency [12] | max response [13] -0.927% | Potency [14] | Potency [15] | Potency [16] | Potency [17] | Potency [18] | Potency [19] | Potency [20]

ClCc1cccc(Cl)c1
inactive: Potency [1] | outcome [2] | Potency [3] | Potency [4] | activity change, positive = activation [5] -9.7% [at 42.5 µM] | Potency [6] | Potency [7] | Potency [8] | Potency [9] | Potency [10] | Potency [11] | Potency [12] | max response [13] -0.225% | Potency [14] | Potency [15] | Potency [16] | Potency [17] | Potency [18] | Potency [19] | Potency [20]

CC(Cl)Cl
inactive: Potency [1] | outcome [2] | Potency [3] | Potency [4] | activity change, positive = activation [5] -9.34% | Potency [6] | Potency [7] | Potency [8] | Potency [9] | Potency [11] | Potency [12] | max response [13] 3.34% | Potency [14] | Potency [15] | Potency [16] | Potency [17] | Potency [18] | Potency [19] | Potency [20]

O=C(O)COc1ccc(Cl)cc1
inactive: Potency [1] | outcome [2] | Potency [3] | Potency [4] | activity change, positive = activation [5] 1.55% | Potency [6] | Potency [7] | Potency [8] | Potency [9] | Potency [10] | Potency [11] | Potency [12] | max response [13] 0.692% | Potency [14] | Potency [15] | Potency [16] | Potency [17] | Potency [18] | Potency [19] | Potency [20]

CC(=O)C(C)(C)C
inactive: Potency [1] | outcome [2] | Potency [3] | Potency [4] | activity change, positive = activation [5] -0.0388% | Potency [6] | Potency [7] | Potency [8] | Potency [9] | Potency [10] | Potency [11] | Potency [12] | max response [13] 8.72% | Potency [14] | Potency [15] | Potency [16] | Potency [17] | Potency [18] | Potency [19] | Potency [20]
